High-throughput results from PubChem.
HEK293 cAMP ctrl – parental HEK293 cAMP activation (counter-screen); AID 938; actives 2.5% (n = 73,000); Potency, µM (series often up to 57.1 µM), for the others: at the highest dose activation, most hits filed as activators; parental HEK293 CNG cAMP sensor, membrane potential fluorescence; also: % of control where 0% means no effect; nearly all actives have a fitted effect of over 55% in size
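Counterscreen for endogenous-receptor signalling: CNG-channel HEK 293 cells report cAMP rise by membrane depolarization. After 60 min dye equilibration with 100 uM RO 20-1724, compounds incubated 30 min before bottom-read fluorescence at 590 nm.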
Bst PK mod – pyruvate kinase (B. stearothermophilus) modulation; purified pyruvate kinase, luminescence ATP production; ribose 5-phosphate activator present at AC10; Potency, µM; actives 1.2% (n = 51,000); in the data active = potency below about 11 µM; inconclusive = mostly about 12 µM to 25 µM;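 the screen sought inhibitors and activators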;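 also: scaled between full activation by ribose 5 phosphate and full inhibition by luteolin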
15-hLO inh – blocks human 15-lipoxygenase activity; actives 1.4% (n = 74,000); purified 15hLO-1, xylenol orange hydroperoxide absorbance; Potency, µM (top dose mostly 57.1 µM), for the others: top-dose activity change, negative = inhibition, actives largely listed as inhibitors; P16050; also: % is scaled to controls: 0 for no effect and ±100 for the full control effect; nearly all actives have a fitted effect of over 55% in size
Target sequence (P16050 whole entry, looked up): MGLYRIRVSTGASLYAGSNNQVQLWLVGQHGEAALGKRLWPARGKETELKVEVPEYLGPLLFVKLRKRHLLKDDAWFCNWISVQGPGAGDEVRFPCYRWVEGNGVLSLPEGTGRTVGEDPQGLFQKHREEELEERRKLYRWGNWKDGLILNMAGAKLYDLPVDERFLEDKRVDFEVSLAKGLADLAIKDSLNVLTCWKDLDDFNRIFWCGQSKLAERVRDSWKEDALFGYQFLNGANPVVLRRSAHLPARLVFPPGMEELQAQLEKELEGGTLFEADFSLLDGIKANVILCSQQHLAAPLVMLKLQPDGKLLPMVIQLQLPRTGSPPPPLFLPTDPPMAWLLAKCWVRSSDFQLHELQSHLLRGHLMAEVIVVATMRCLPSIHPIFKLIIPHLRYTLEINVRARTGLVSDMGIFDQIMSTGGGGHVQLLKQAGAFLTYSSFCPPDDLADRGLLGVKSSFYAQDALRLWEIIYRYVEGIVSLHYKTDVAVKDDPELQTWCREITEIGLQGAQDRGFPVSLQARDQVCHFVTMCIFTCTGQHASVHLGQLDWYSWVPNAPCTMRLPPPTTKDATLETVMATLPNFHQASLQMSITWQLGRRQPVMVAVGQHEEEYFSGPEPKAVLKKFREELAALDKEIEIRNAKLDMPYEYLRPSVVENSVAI
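Purified human 15hLO-1 (40 nM) in 25 mM Hepes pH 7.5, 0.01% Triton X-100, preincubated 15 min RT with compound, then 50 uM arachidonic acid for 6 min. Hydroperoxide read by ferrous/xylenol orange, 30 min; 573/405 nm absorbance ratio gave progress.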
Tau fil binding – binders of human tau filaments. P10636. AID 596. recombinant tau filaments, thioflavin S fluorescence, 15 h; filaments grown with octadecylsulfate alongside compound. Potency, µM (titrated, usually from 57.1 µM), without a hit: at the top dose activity change, negative = inhibition. actives 2% (n = 71,000);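 also: % is scaled to controls: 0 for no effect and ±100 for the full control effect; actives lower thioflavin S fluorescence by blocking filaments or displacing dye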
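His-tagged recombinant human tau (exons 2, 3 and 10 included), 1 uM, was induced to fibrillize by 30 uM sodium octadecylsulfate with compound present. After 15 h at 37 C, thioflavine S fluorescence (ex 450, em 510 nm) was read.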
FLuc inh – firefly luciferase inhibition; purified firefly luciferase, luminescence, 8 min; AID 411; P08659; Potency, µM (titrated, usually from 57.1 µM), for inactives: at the highest dose activity change, negative = inhibition, actives largely listed as inhibitors; actives 2.2% (n = 72,000); also: % is scaled to controls: 0 for no effect and ±100 for the full control effect; nearly all actives have a fitted effect of over 40% in size
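Titration-based qHTS; buffer 50 mM imidazole pH 7.2, 50 mM KCl, 7 mM MgCl2, 10 uM ATP, 0.01% Tween 20, 0.05% BSA; luciferase/luciferin detector mix added after compound; 8 min, ambient; luminescence.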
TSHR ag – TSH receptor (human) agonism; P16473; HEK293-CNG-TSHR cells (CNG channel as cAMP sensor), membrane potential dye, cAMP; Potency, µM (highest dose often 57.1 µM), for the others: at the highest dose activation, actives largely listed as activators; actives 0.48% (n = 73,000); AID 926; active = well fitted activation curve with a large enough effect in the main read-out, with a control signal flat, not every such curve was filed as active; inconclusive = small, poorly fitted or top-dose-only effect, or a change in a side signal; inactive = no such curve, though single readings can be large or run the other way; % of control where 0% means no effect;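 also: the control signal comes from parental cells without the receptor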
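HEK 293 cells stably expressing TSHR and a modified CNG channel, with CNG-only parental cells as counterscreen, were preloaded 60 min at room temperature with membrane potential dye containing 100 uM RO 20-1724. Compound exposure was 30 min, and depolarization was read as fluorescence at 590 nm.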
Active calls of the source: *; i = inactive; ? = inconclusive; . = no result given; [ ] = another dose, or the depositor's remark. Compounds with a hit are over-represented: about 7.8% of the library has one in this group of screens. Unless noted, calls follow the shape of the dose curve; as a rule, active = well fitted curve in the direction sought with a large enough effect; inconclusive = small, poorly fitted or top-dose-only effect, or another doubt; inactive = no such curve, though single readings can be large; an effect the other way counts as inactive or inconclusive. Potency is read from the fitted curve at half-maximal effect.

SMILES | HEK293 cAMP ctrl | Bst PK mod | 15-hLO inh | Tau fil binding | FLuc inh | TSHR ag
O=C(NCc1ccc(Cl)cc1Cl)c1ccccn1 | 25.1µM* | ? | -0.8% | 0.4% | 2.9% | ?
COc1ccc(C(c2sc3ncnn3c2O)N2CC(C)OC(C)C2)cc1OC (stereo not drawn) | 0.1% | . | 4.9% | 1.0% | 12.6µM* | 7.3%
COc1ccc2[nH]cc(CCNc3ccnc(-c4ccoc4)n3)c2c1 | -16.2% | . | ? | -26.5% | -3.8%[2.29 µM] | -2.1%
Cc1c(-c2ccc(O)cc2)nn(-c2ccc(O)cc2)c1-c1ccc(OCCN2CCCCC2)cc1 | -48.4% | . | ? | ? | -0.8% | ?
O=C(CN1C(=O)c2cccc3cccc1c23)Nc1ccc(S(=O)(=O)N2CCOCC2)cc1 | 3.1% | 10.5* | -1.1% | -9.9% | 0.9% | -0.1%
Fc1ccccc1 | 1.4% | . | -0.2% | -4.5% | . | 4.2%
COc1cc(-c2nnc(CSc3nc4ccccc4s3)o2)cc(OC)c1OC | 31.6µM* | >57 | -9.6% | 4.0% | -2.3% | ?
Cc1cccc(-n2c(SCc3cc(=O)n4ccsc4n3)nc3ccccc32)c1 | ? | >57 | 12.6µM* | 6.2% | -5.6% | ?
COc1ccc2[nH]cc(CCNc3ccnc(-c4cccc(NS(C)(=O)=O)c4)n3)c2c1 | -28.4% | . | 20µM* | -13.0% | 0.2%[2.29 µM] | -13.2%
COc1ccccc1-c1nc(NCc2ccccc2)c2ccccc2n1 | ? | . | -1.8% | 3.98µM* | 0.3%[2.29 µM] | ?
COc1ccc(Cl)cc1-c1nc(-c2ccncc2)no1 | 17.3% | >57 | 0.6% | 1.2% | 0.0% | 9.0%
CCOC(=O)c1sc(Nc2nc3c(OC)cccc3s2)nc1C | 13.3% | . | 1.4% | 37.8% | 15.8µM* | -0.7%
O=C(c1ccco1)N1CCCC(c2nc(-c3ccc(S(=O)(=O)NCc4ccccc4)cc3)no2)C1 (stereo not drawn) | 25.1µM* | >57 | -0.8% | 52.5% | 1.4% | ?
c1cn(CCCNc2ncnc3nc[nH]c23)cn1 | ? | . | 3.8% | 161.6% | 2.51µM* | ?
C=C(C)CSc1nc(N)c(C#N)c(-c2ccc(C)cc2)c1C#N | -7.1% | >57 | 31.6µM* | 207.8% | -17.5% | -1.6%
N[C@@H](Cc1cc(-c2ccc(Cl)cc2Cl)cc(CP(=O)(O)O)c1O)C(=O)O | ? | . | 12.6µM* | 39.8µM* | -2.5% | ?
Cc1ccccc1-c1cc(-c2ccccc2O)n[nH]1 | ? | i | 15.8µM* | ? | ? | ?
NC(N)=N/N=C(/c1ccccc1)c1ccc(O)cc1O | 13.0%[11.4 µM] | . | 12.5%[11.4 µM] | -1.5%[11.4 µM] | 0.8%[11.4 µM] | 4.4%[11.4 µM]
Cc1cc2c(c(=O)o1)[C@@H](O)[C@H]1O[C@@H]1C2=O | -2.3%[11.4 µM] | . | -6.8%[11.4 µM] | . | 1.0%[11.4 µM] | -0.2%[11.4 µM]
O=C(Oc1ccccc1)N1CCC2(CCCN(c3ncccn3)C2)CC1 | 20µM* | . | -14.6% | -9.9% | -4.1%[11.4 µM] | ?
COc1cc(-c2[o+]c3cc(O)cc(O)c3cc2O)cc(O)c1O | -9.9%[11.4 µM] | . | -14.3%[11.4 µM] | -7.9%[11.4 µM] | 0.6%[11.4 µM] | 1.5%[11.4 µM]
O=C(N/N=C\c1ccc2c(c1)CCC2)c1ccccc1O | 2.4%[11.4 µM] | . | 0.3%[11.4 µM] | 5.6%[11.4 µM] | 3.16µM* | 10.5%[11.4 µM]
CN(C)CCCCNC(=O)c1ccc(-n2c(=O)c(=O)[nH]c3ccccc32)cc1 | -17.3% | . | -3.6% | . | . | -4.9%
CCc1ccc(NS(=O)(=O)c2ccc(Cl)cc2OC)cc1 | -8.3% | . | -25.9% | . | . | -17.9%
O=C1CCCC=C1[C@@H](O)C1CCCCC1 | -0.9%[11.4 µM] | . | 0.1%[11.4 µM] | . | 0.9%[11.4 µM] | -2.0%[11.4 µM]
COc1ccc2nc(-c3ccccc3)[nH]c2c1 | ? | 6.04* | 1.5% | 7.6% | 6.31µM* | ?
CC(C)=C1C2C=CC1C1C(=O)N(c3ccc4c(c3)OCO4)C(=O)C21 (stereo not drawn) | 3.5%[11.4 µM] | . | -3.3%[11.4 µM] | 2.8%[11.4 µM] | -1.8% | 2.51µM*
CCN(c1cccc(C(F)(F)F)c1)S(=O)(=O)c1ccc2c(c1)CCN2C(=O)C1CC1 | 25.1µM* | >57 | -10.1% | -3.7% | 0.2% | ?
CCC(C)(c1ccc(C(=O)OC)s1)c1ccc(C(=O)OC)s1 | 20µM* | . | -18.0% | -24.0% | 0.3% | ?
